Measurements as given in PubChem BioAssay (NCI).
The panel holds about 83,000 compounds, 20% with a hit somewhere; the sample as a whole holds those more often.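 Values shown are percent growth following 48 h exposure of cells in 96-well plates to a single concentration of compound; below 10 was considered active.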 Activity calls are given as the source filed them.

Key:
Assay in all cases: NCI-60 one-dose screen, 48 h (100 = growth as untreated, 0 = no growth, -100 = all killed)
Conditions in all cases: 10 µM unless noted
NCI-H23 lung = test system: NCI-H23 lung
NCI-H226 lung = test system: NCI-H226 lung
NCI-H322M lung = test system: NCI-H322M lung
HOP-62 NSCLC = test system: HOP-62 NSCLC
NCI-H460 lung = test system: NCI-H460 lung
HOP-92 NSCLC = test system: HOP-92 NSCLC
NCI-H522 lung = test system: NCI-H522 lung
A549/ATCC NSCLC = test system: A549/ATCC NSCLC
786-0 renal = test system: 786-0 renal
COLO 205 colon = test system: COLO 205 colon

Measured: growth

C/C(=C(/c1ccccc1)c1ccc(OCC(O)CNCCN2CCOCC2)cc1)c1ccccc1 (stereo not given)
inactive: NCI-H23 lung 83.2% | NCI-H226 lung 96.1% | NCI-H322M lung 72.7% | HOP-62 NSCLC 54.9% | NCI-H460 lung 17.6% | HOP-92 NSCLC 59.1% | NCI-H522 lung 44.6% | A549/ATCC NSCLC 70.8% | 786-0 renal 97.6%
active: COLO 205 colon -64.5%

COc1cc(C2CC(c3cccc(Nc4ccncc4)c3)=NN2c2ccc(Cl)cc2)cc(OC)c1OC (stereo not given)
active: HOP-62 NSCLC -44.4% | NCI-H460 lung -73.8% | NCI-H522 lung -46.1% | COLO 205 colon -63.1%
inactive: NCI-H23 lung 79.9% | NCI-H226 lung 84.3% | NCI-H322M lung 65.1% | HOP-92 NSCLC 25.1% | A549/ATCC NSCLC 26.1% | 786-0 renal 104%

Cc1cc2cc3cc(C)c(N)cc3[n+](C)c2cc1N
inactive: NCI-H226 lung 30.9% | NCI-H322M lung 28.4% | HOP-62 NSCLC 19.3% | 786-0 renal 14.7%
active: NCI-H23 lung 0.672% | NCI-H460 lung -14.5% | HOP-92 NSCLC -11.9% | NCI-H522 lung -4.5% | A549/ATCC NSCLC 3.82% | COLO 205 colon -46.5%

OC1(c2ccc(Cl)c(C(F)(F)F)c2)CCN(CCCC(c2ccc(F)cc2)c2ccc(F)cc2)CC1
active: NCI-H23 lung -74.9% | NCI-H322M lung -75.5% | HOP-62 NSCLC -94.6% | NCI-H460 lung -95% | HOP-92 NSCLC -87.5% | NCI-H522 lung -80.5% | A549/ATCC NSCLC -70.7% | 786-0 renal -97.6% | COLO 205 colon -92.6%
inactive: NCI-H226 lung 28.9%

[O-][n+]1ccccc1CCN(O)CCc1cccc[n+]1[O-]
inactive: NCI-H23 lung 97.1% | NCI-H226 lung 85.7% | NCI-H322M lung 96.5% | HOP-62 NSCLC 94.1% | NCI-H460 lung 115% | HOP-92 NSCLC 86.8% | NCI-H522 lung 81.5% | A549/ATCC NSCLC 101% | 786-0 renal 101% | COLO 205 colon 104%

O=C(CN1CCOCC1)Nc1ccc2ncnc(Nc3ccc(OCc4cccc(F)c4)c(Cl)c3)c2c1
inactive: NCI-H23 lung 89.6% | NCI-H226 lung 85.1% | NCI-H322M lung 20.9% | HOP-62 NSCLC 84.5% | NCI-H460 lung 67.5% | HOP-92 NSCLC 60% | NCI-H522 lung 25.2% | A549/ATCC NSCLC 49.9% | 786-0 renal 66.2% | COLO 205 colon 66.7%

O=C(CCN1CCCC1)Nc1ccc2c(Nc3ccccc3)c3ccccc3nc2c1
active: NCI-H322M lung 7.35% | NCI-H460 lung -60.7% | NCI-H522 lung -33.7% | COLO 205 colon -37.4%
inactive: NCI-H23 lung 22.1% | NCI-H226 lung 41.9% | HOP-62 NSCLC 12.1% | HOP-92 NSCLC 14.3% | A549/ATCC NSCLC 10.1% | 786-0 renal 10.1%

C=C(C)[C@@H]1CC[C@]2(C(=O)NCC(=O)OC)CC[C@]3(C)[C@H](CC[C@@H]4[C@@]5(C)Cc6c([nH]c7ccccc67)C(C)(C)[C@@H]5CC[C@]43C)[C@@H]12
inactive: NCI-H23 lung 68.6% | NCI-H226 lung 63.5% | NCI-H322M lung 85.8% | HOP-62 NSCLC 82.8% | NCI-H460 lung 74.6% | HOP-92 NSCLC 91.1% | NCI-H522 lung 60.5% | A549/ATCC NSCLC 60.7% | 786-0 renal 75% | COLO 205 colon 86.1%

CC(=O)c1c[nH]c2ccc(-c3ccnc(Nc4ccc(NC(=O)c5cccc(F)c5)c(CN5CCOCC5)c4)n3)cc12
active: NCI-H23 lung -13.2% | NCI-H226 lung -0.697% | NCI-H322M lung -1.47% | HOP-62 NSCLC 1.97% | NCI-H460 lung -6.06% | HOP-92 NSCLC -22.8% | NCI-H522 lung 0.424% | A549/ATCC NSCLC 8.56% | 786-0 renal 5.7% | COLO 205 colon -17.8%

CC[C@H](CC[C@@H](C)[C@H]1CC[C@H]2[C@@H]3CC=C4C[C@@H](OCCc5nn[nH]n5)CC[C@]4(C)[C@H]3CC[C@]12C)C(C)C
inactive: NCI-H23 lung 97.7% | NCI-H226 lung 110% | NCI-H322M lung 101% | HOP-62 NSCLC 98.4% | NCI-H460 lung 109% | HOP-92 NSCLC 147% | NCI-H522 lung 82.9% | A549/ATCC NSCLC 93.7% | 786-0 renal 101% | COLO 205 colon 118%

O=S(=O)(NCCCNc1nccc(-c2c(-c3cccc(O)c3)nc3occn23)n1)c1ccc(Br)cc1
inactive: NCI-H23 lung 101% | NCI-H226 lung 103% | NCI-H322M lung 113% | HOP-62 NSCLC 124% | NCI-H460 lung 97.1% | HOP-92 NSCLC 108% | NCI-H522 lung 94.3% | A549/ATCC NSCLC 98.2% | 786-0 renal 106% | COLO 205 colon 31.9%

COc1cc2nnn3c4ncccc4c(N=O)c3c2cc1OC
active: HOP-92 NSCLC -12% | NCI-H522 lung -34.3%
inactive: NCI-H23 lung 112% | NCI-H226 lung 97% | NCI-H322M lung 78.6% | HOP-62 NSCLC 106% | NCI-H460 lung 84.9% | A549/ATCC NSCLC 95.2% | 786-0 renal 48.2% | COLO 205 colon 102%

CS(=O)(=O)c1ccc(-c2cc(-c3nnc(SCC(=O)Nc4ccc(C(=O)/C=C/c5ccc(Cl)cc5)cc4)n3-c3ccccc3)c3ccccc3n2)cc1
inactive: NCI-H23 lung 97.8% | NCI-H226 lung 94.6% | NCI-H322M lung 89.8% | HOP-62 NSCLC 95.1% | NCI-H460 lung 99.1% | HOP-92 NSCLC 110% | NCI-H522 lung 90% | A549/ATCC NSCLC 91.5% | 786-0 renal 93% | COLO 205 colon 106%

COc1cc(NCC(C)(O)CN(CC(C)C)CC(C)C)c2nc(C)ccc2c1 (stereo not given)
inactive: NCI-H23 lung 79.7% | NCI-H226 lung 74.1% | NCI-H322M lung 89.3% | HOP-62 NSCLC 92.5% | NCI-H460 lung 101% | HOP-92 NSCLC 79.8% | NCI-H522 lung 77.6% | A549/ATCC NSCLC 91% | 786-0 renal 86.6% | COLO 205 colon 79.5%

CCOc1cc(CNc2ccc(N3CCOCC3)c(C(=O)O)c2)ccc1OC
inactive: NCI-H23 lung 100% | NCI-H226 lung 93.4% | NCI-H322M lung 94.8% | HOP-62 NSCLC 103% | NCI-H460 lung 102% | HOP-92 NSCLC 110% | NCI-H522 lung 99.3% | A549/ATCC NSCLC 93% | 786-0 renal 112% | COLO 205 colon 104%

O=C(Nc1ccccc1)Oc1ccccc1-c1ccccc1
inactive: NCI-H23 lung 97.7% | NCI-H226 lung 93.3% | NCI-H322M lung 105% | HOP-62 NSCLC 74.9% | NCI-H460 lung 99.7% | HOP-92 NSCLC 94.7% | NCI-H522 lung 83.7% | A549/ATCC NSCLC 73.8% | 786-0 renal 93.5% | COLO 205 colon 96%

Cc1[nH]n(C(=O)c2ccncc2)c(=O)c1N=Nc1ccc(F)c(Cl)c1
inactive: NCI-H23 lung 92.1% | NCI-H226 lung 91.9% | NCI-H322M lung 110% | HOP-62 NSCLC 95.8% | NCI-H460 lung 109% | HOP-92 NSCLC 89.7% | NCI-H522 lung 103% | A549/ATCC NSCLC 107% | 786-0 renal 92.9% | COLO 205 colon 126%

O=S(=O)(NCCCNc1nccc(-c2c(-c3ccccc3)nc3occn23)n1)c1ccc(Cl)cc1
inactive: NCI-H23 lung 94.2% | NCI-H226 lung 75.3% | NCI-H322M lung 99.9% | HOP-62 NSCLC 95.1% | NCI-H460 lung 85% | HOP-92 NSCLC 93.8% | NCI-H522 lung 77.9% | A549/ATCC NSCLC 65.8% | 786-0 renal 82.5% | COLO 205 colon 69.1%

O=c1[nH]nc(-c2ccc(Br)cc2)cc1Cc1ccc(O)cc1
inactive: NCI-H23 lung 98.5% | NCI-H226 lung 85.6% | NCI-H322M lung 126% | HOP-62 NSCLC 109% | NCI-H460 lung 103% | HOP-92 NSCLC 51.8% | NCI-H522 lung 89.5% | A549/ATCC NSCLC 56.7% | 786-0 renal 103% | COLO 205 colon 98.8%

COc1ccc2nc(N=Nc3c(O)ccc4ccccc34)sc2c1
inactive: NCI-H23 lung 31.6% | NCI-H226 lung 55% | NCI-H322M lung 43.8% | HOP-62 NSCLC 30.2% | HOP-92 NSCLC 60.9% | NCI-H522 lung 61.2% | A549/ATCC NSCLC 24.6% | 786-0 renal 14.7% | COLO 205 colon 33.1%
active: NCI-H460 lung 6.32%

Cc1ccc(Nc2cc(=S)nc(N)[nH]2)cc1C
inactive: NCI-H23 lung 90.8% | NCI-H226 lung 97.1% | NCI-H322M lung 98.1% | HOP-62 NSCLC 89.3% | NCI-H460 lung 103% | HOP-92 NSCLC 75.7% | NCI-H522 lung 91.1% | A549/ATCC NSCLC 99.9% | 786-0 renal 98.9% | COLO 205 colon 112%

COc1cccc2c1C(=O)c1c(O)c3c(c(O)c1C2=O)C[C@@](O)(C(=O)CO)C[C@@H]3O[C@H]1C[C@H](N)[C@@H](O)[C@H](C)O1
inactive: NCI-H322M lung 13.6% | 786-0 renal 12.1%
active: NCI-H23 lung -25% | NCI-H226 lung -41.8% | HOP-62 NSCLC -18% | NCI-H460 lung 1.64% | HOP-92 NSCLC -26% | NCI-H522 lung -55.2% | A549/ATCC NSCLC -22.5% | COLO 205 colon -86.6%

Cc1cc(C)n(Nc2nc3ccccc3[nH]c2=O)c(=O)c1C#N
inactive: NCI-H23 lung 89.8% | NCI-H226 lung 89% | NCI-H322M lung 100% | HOP-62 NSCLC 93% | NCI-H460 lung 100% | HOP-92 NSCLC 76.2% | NCI-H522 lung 93.3% | A549/ATCC NSCLC 96.9% | 786-0 renal 96.5% | COLO 205 colon 113%

Clc1cc(Cl)cc(N2N=C(c3cccc(Nc4ccncc4)c3)CC2c2ccccc2)c1 (stereo not given)
inactive: NCI-H23 lung 82.8% | NCI-H226 lung 93.1% | NCI-H322M lung 78% | HOP-62 NSCLC 43.6% | HOP-92 NSCLC 55.7% | NCI-H522 lung 65.2% | A549/ATCC NSCLC 45.5% | 786-0 renal 86.3%
active: NCI-H460 lung -76.1% | COLO 205 colon -49.7%

O=C1Nc2c(ccc(Cl)c2Cl)/C1=C/c1ccc(F)cc1
inactive: NCI-H23 lung 87.2% | NCI-H226 lung 84.8% | NCI-H322M lung 93.9% | HOP-62 NSCLC 89.3% | NCI-H460 lung 97.8% | HOP-92 NSCLC 42.1% | NCI-H522 lung 76.4% | A549/ATCC NSCLC 41.1% | 786-0 renal 76.7% | COLO 205 colon 97.7%

Cc1nn(-c2ccccc2)c(N2CCOCC2)c1/C=N/N=c1\sc2ccccc2n1C
inactive: NCI-H23 lung 79% | NCI-H226 lung 73.8% | NCI-H322M lung 92.6% | HOP-62 NSCLC 99.4% | NCI-H460 lung 39.6% | HOP-92 NSCLC 53% | NCI-H522 lung 81.5% | A549/ATCC NSCLC 87.7% | 786-0 renal 96.7% | COLO 205 colon 82.7%

CC1(C)CN(Cc2ccccc2)CCN1Cc1ccccc1
inactive: NCI-H23 lung 104% | NCI-H226 lung 95% | NCI-H322M lung 103% | HOP-62 NSCLC 108% | NCI-H460 lung 106% | HOP-92 NSCLC 96.3% | NCI-H522 lung 91.8% | A549/ATCC NSCLC 89.5% | 786-0 renal 99.6% | COLO 205 colon 112%
